About 83,000 compounds went through this panel and 20% of them were active in at least one assay; those are over-represented in the sample as a whole.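 Testing used 96-well plates and a 48-hour single-concentration exposure. Example: -40 means 40% of the starting cells died.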 Unmarked numbers belong to inactive results. Active and inactive are the calls of the source. The calls were made as follows: active = growth percent below 10; inactive = the rest.
Experiments:
Experiment in all cases: NCI-60 one-dose screen, 48 h (100 = growth as untreated, 0 = no growth, -100 = all killed)
Settings in all cases: 10 µM unless noted
[1] = test system: SR leukemia
[2] = test system: OVCAR-8 ovarian
[3] = test system: OVCAR-5 ovarian
[4] = test system: OVCAR-4 ovarian
[5] = test system: SK-OV-3 ovarian
[6] = test system: IGROV1 ovarian
[7] = test system: OVCAR-3 ovarian
[8] = test system: HS 578T breast
[9] = test system: NCI/ADR-RES ovarian
[10] = test system: T-47D breast
[11] = test system: BT-549 breast
[12] = test system: MDA-MB-435 melanoma
[13] = test system: SW-620 colon
[14] = test system: MCF7 breast
[15] = test system: HCT-116 colon
[16] = test system: HCC-2998 colon
[17] = test system: KM12 colon

Compound | growth [1] | growth [2] [%] | growth [3] [%] | growth [4] [%] | growth [5] [%] | growth [6] [%] | growth [7] [%] | growth [8] [%] | growth [9] [%] | growth [10] [%] | growth [11] [%] | growth [12] | growth [13] | growth [14] [%] | growth [15] | growth [16] | growth [17]
NCCNc1nc2ccccc2c2c(=O)c3cc(F)ccc3sc12 | -20.5% (active) | 79.2 | 91.4 | 60.3 | 83.3 | 70.9 | 66.8 | 74.8 | 78.8 | 88.7 | 92.5 | 58.6% | -29.1% (active) | 52.6 | 22% | 4.32% (active) | 34.5%
NCCCNc1nc2ccccc2c2c(=O)c3cccc(F)c3sc12 | -16.7% (active) | 29 | 66.9 | 26.2 | 58.5 | 32.5 | 18.5 | 52.4 | 30.3 | 60.3 | 91.2 | 16.5% | -62.5% (active) | 19.9 | -72.5% (active) | -46% (active) | 4% (active)
C/C(=C(/c1ccccc1)c1ccc(N2C(=O)c3cccc4c(N5CCN(C)CC5)ccc(c34)C2=O)cc1)c1ccccc1 | -9.19% (active) | 83 | 91.9 | 56.6 | 106 | 69 | 82.7 | 97.9 | 84.9 | 65.3 | 99.6 | 88.2% | 80.2% | 59 | 49.4% | 99.8% | 79.8%
COc1cc2oc(-c3ccc(O)cc3)cc(=O)c2c(O)c1-c1c(OC)cc(O)c2c(=O)cc(-c3ccc(O)cc3)oc12 | 5.09% (active) | 28.1 | 101 | 67.8 | 37.5 | 16.7 | 29.3 | 17.5 | 79.6 | 82.8 | 46.7 | 1.08% (active) | 25.2% | 38 | 20.5% | 72.5% | 43.4%
O=C(N/N=C/[C@@H](O)[C@H](O)[C@H](O)CO)c1ccc(NC(=O)c2cccnc2)cc1 | 95.7% | 105 | 103 | 114 | 99.1 | 109 | 112 | 104 | 112 | 96.1 | 99 | 104% | 98.9% | 92.6 | 103% | 117% | 102%
O=C(N/N=C/[C@H](O)[C@H](O)[C@H](O)CO)c1ccc(NC(=O)c2cccnc2)cc1 | 99.9% | 102 | 102 | 110 | 110 | 107 | 118 | 98.4 | 109 | 99.2 | 102 | 103% | 103% | 92 | 105% | 110% | 103%
Nc1nn(C(=O)Nc2ccc(Cc3ccccc3)cc2)c2ccc(Cl)cc12 | 71.7% | 72.5 | 55.7 | 54.3 | 91 | 76.2 | 76.7 | 92.1 | 67 | 41.4 | 55.9 | 53.3% | 81.8% | 20.7 | 42.5% | 2.27% (active) | 66.2%
CCCCCCCCCCCCCCCCCC1OCC(COC(=O)O[C@]2(CC)C(=O)OCc3c2cc2n(c3=O)Cc3cc4ccccc4nc3-2)O1 (stereo partly drawn) | 8.38% (active) | 70.2 | 95.6 | 100 | 83.9 | 81.5 | 94.5 | 99.5 | 66.6 | 64.6 | 80 | 92.6% | 57.1% | 44.4 | 66.8% | 84.7% | 94.8%
COc1ccccc1/C=C1\Oc2cc(OCCN3CCC(Cc4ccccc4)CC3)ccc2C1=O | 5.96% (active) | 81.2 | 89.3 | 93.2 | 106 | 82.6 | 98 | 82.8 | 89.2 | 85.8 | 85.4 | 91.1% | 69.1% | 80.1 | 73.9% | 37.9% | 91.7%

Reference: PubChem BioAssay (NCI)
